Screening data as filed in PubChem.
Only some compounds are listed: those with a hit (about 1.6% of all), similar ones and a draw of the others.
Rce1 inhib: yeast Rce1p protease inhibitors, primary screen, biochemical, fluorescence, cell-free homogeneous | CAAX prenyl protease 2 (Saccharomyces cerevisiae (strain ATCC 204508 / S288c)), Q03530 | calls only | yeast membranes, quenched prenylated peptide cleavage fluorescence | hit rate 0.27% among 290,000;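 active = fall in fluorescence gain of 50% or more versus controls, with final raw signal at or below 3038400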;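 also: plate controls were neutral control wells for no effect and wells lacking membranes for full effect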
NSD2 HMT inh: NSD2 histone methyltransferase inhibitors, primary screen, biochemical, AlphaScreen, single concentration, set 2. Histone-lysine N-methyltransferase NSD2 (Homo sapiens), O96028. NSD2 peptide methylation, 120 min. inhibition, % at 12.5 µM. hit rate 0.54% among 310,000; in the data active = inhibition above about 50%
Efflux pump mplx: inhibitors of Candida efflux pumps in yeast, primary screen, S. cerevisiae, Nile Red, multiplex. inhibition, % at 10 µM. hit rate 0.44% among 330,000. S. cerevisiae Candida pump triplex;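 active = plate passing quality check with inhibition over a set limit, or well fluorescence over plate mean plus 4 SD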;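 also: Nile Red retained in pooled yeast measured as flow cytometry median fluorescence; 0% = buffer negative control and 100% = Enniatin B positive control; higher means more Nile Red kept so more efflux inhibition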
V-ATPase pH: regulators of yeast V-ATPase proton pumping, primary screen, pHLuorin cytosolic pH fluorescence. S. cerevisiae. response, % at 10 µM. hit rate 0.37% among 350,000. AID 504577, 2011; in the data active = response mostly above about 7.3%, no sharp cut-off; inactive = mostly below about 5.4%; also: actives read high
GC-A act: GC-A stimulated cGMP production enhancers – HEK293 GC-A cells, cGMP TR-FRET, EC30 ANP, primary screen; Atrial natriuretic peptide receptor 1 (Homo sapiens), P16066; 0% at EC30 ANP, 100% saturating ANP; hit rate 0.14% among 370,000; activation, % at 10 µM; in the data active = activation above about 40%
Target sequence (P16066 whole entry, looked up): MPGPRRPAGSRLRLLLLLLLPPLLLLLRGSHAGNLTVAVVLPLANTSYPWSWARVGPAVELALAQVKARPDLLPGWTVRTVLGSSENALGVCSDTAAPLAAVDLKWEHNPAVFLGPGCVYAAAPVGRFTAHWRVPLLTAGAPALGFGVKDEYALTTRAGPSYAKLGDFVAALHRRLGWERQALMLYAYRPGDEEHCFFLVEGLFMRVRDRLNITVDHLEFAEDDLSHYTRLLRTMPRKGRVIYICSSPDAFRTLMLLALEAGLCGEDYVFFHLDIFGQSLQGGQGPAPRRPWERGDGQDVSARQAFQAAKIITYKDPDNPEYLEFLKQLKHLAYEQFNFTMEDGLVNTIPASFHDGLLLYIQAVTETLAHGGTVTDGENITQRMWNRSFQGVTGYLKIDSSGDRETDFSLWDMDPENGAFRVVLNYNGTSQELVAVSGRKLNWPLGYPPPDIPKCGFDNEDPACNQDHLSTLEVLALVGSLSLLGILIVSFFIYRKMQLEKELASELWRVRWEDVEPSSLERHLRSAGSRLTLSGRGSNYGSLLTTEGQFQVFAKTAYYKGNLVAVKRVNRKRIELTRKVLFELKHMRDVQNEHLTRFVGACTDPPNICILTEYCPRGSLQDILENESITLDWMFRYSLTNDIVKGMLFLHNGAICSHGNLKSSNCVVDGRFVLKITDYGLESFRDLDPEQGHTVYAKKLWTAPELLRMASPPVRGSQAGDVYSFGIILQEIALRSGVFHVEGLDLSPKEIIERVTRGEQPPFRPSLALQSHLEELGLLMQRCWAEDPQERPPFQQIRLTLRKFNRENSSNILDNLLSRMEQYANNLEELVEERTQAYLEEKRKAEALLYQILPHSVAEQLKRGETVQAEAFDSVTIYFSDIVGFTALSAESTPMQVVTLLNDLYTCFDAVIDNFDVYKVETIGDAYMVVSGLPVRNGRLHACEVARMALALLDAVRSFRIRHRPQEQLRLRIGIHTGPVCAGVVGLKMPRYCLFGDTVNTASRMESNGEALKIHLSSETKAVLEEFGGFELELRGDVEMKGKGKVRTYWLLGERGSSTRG
NPR2 activator: human GC-B receptor activators, primary screen, HEK293 GC-B cells, cGMP TR-FRET, EC30 CNP. Atrial natriuretic peptide receptor 2 (Homo sapiens), P20594. activation, % at 10 µM. hit rate 0.11% among 370,000. 0% at EC30 CNP, 100% saturating CNP. AID 1920062, 2024;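 active = activation at 10 µM reaching about 35% in either raw or pattern-adjusted values, limit read from the data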
Yeast cmpd fluor: counter-screen for efflux pump inhibitors: compound fluorescence. shares compounds with Efflux pump mplx. S. cerevisiae AD/pABC3, flow cytometry. fluorescence ratio to DMSO, % at 10 µM. hit rate 4% among 1,700. AID 588517;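 active = fluorescence ratio to DMSO above its plate's cutoff, the plate mean ratio plus 5 SD, cut at about 210% in these data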;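 also: unstained yeast with no Nile Red so the signal is compound autofluorescence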
CaMdr1 efflux inh: inhibitors of Candida albicans Mdr1 efflux, confirmation, flow cytometry, singleplex, Cherry Pick1 set. hit rate 1% among 1,700. shares compounds with Efflux pump mplx. inhibition, % at 10 µM. S. cerevisiae AD/CaMDR1, Nile Red efflux; in the data active = inhibition above about 26%;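 also: 0% = DMSO vehicle and 100% = reference inhibitor; higher means more Nile Red retained so more efflux inhibition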
CaCdr2 efflux inh: inhibitors of Candida albicans Cdr2 efflux pump, confirmation, S. cerevisiae AD/CaCDR2, flow cytometry, cherry pick 1, singleplex. shares compounds with Efflux pump mplx. Nile Red retention. Nile Red retention ratio vs DMSO, % at 10 µM. hit rate 4% among 1,700; in the data active = Nile Red retention ratio vs DMSO above about 190%;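 also: higher ratio means more blocking of Cdr2 efflux of the dye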
Cdr1 pump inh: inhibitors of Candida albicans Cdr1 efflux pump, confirmation, S. cerevisiae AD/CaCDR1, flow cytometry, cherry pick 1, singleplex | AID 588522, 2011 | shares compounds with Efflux pump mplx | inhibition, % at 10 µM | Nile Red efflux | hit rate 1% among 1,700;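 active = inhibition above the screen-wide mean plus twice its standard deviation, cut at about 32% in these data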
The depositor's hits bear a star; i = inactive; ? = inconclusive; . = no result given.

SMILES	Rce1 inhib	NSD2 HMT inh	Efflux pump mplx	V-ATPase pH	GC-A act	NPR2 activator	Yeast cmpd fluor	CaMdr1 efflux inh	CaCdr2 efflux inh	Cdr1 pump inh
CN1/C(=C\C=C2/SC(=S)NC2=O)C(C)(C)c2ccccc21	i	.	0.8*	-2.4	-4.8	-5.0	169.7	1.7	188.0	0.6
Cc1ccc(-c2c(NC(=O)c3cccc(C)c3)nc3ncccn23)cc1	.	.	.	.	-1.4	4.9	.	.	.	.
Cc1ccc(C)c2sc(N3CCN(C(=O)c4ccc([N+](=O)[O-])o4)CC3)nc12	i	-0.8	0.0	-5.2	-8.8	-10.3	.	.	.	.
CCN1CCN(c2cc(SC(C)C)nc(-c3ccc(OC)cc3)n2)CC1	i	2.1	.	-4.7	-4.3	-4.0	105.7	-0.2	103.8	-0.1
CC(COc1cccc(Cl)c1)CN1CCC(C(O)(c2ccccc2)c2ccccc2)CC1 (stereo not given)	.	.	.	.	-12.5	-2.5	.	.	.	.
COc1cc(CNc2ccc(C(=O)O)cc2)cc(Br)c1OCC(=O)NC(C)(C)C	i	0.6	20.8*	-2.4	-0.7	-7.0	107.8	-0.1	101.8	-0.1
C[C@H](NC(=O)c1ncn2c1C(=O)N[C@@H](C)C2)c1ccccc1	.	.	.	-0.1	2.2	2.3	.	.	.	.
COc1ccc(OC)c(S(=O)(=O)N2CCCCC2C(=O)N2CCN(c3ccc(F)cc3)CC2)c1 (stereo not given)	.	0.7	.	.	-2.2	-2.3	.	.	.	.
COc1ccc(OC)c(/C=N/n2c(C)nc3ccccc3c2=O)c1	i	-2.8	-0.1	-0.2	-1.5	-0.7	.	.	.	.
CCOC(=O)c1c(O)c2cccc3c2n(c1=O)CC3	.	-4.2	0.0	-2.8	2.9	5.8	100.0	-0.1	94.0	0.0
CCOC(=O)C1CCN(C(=O)/C(C)=C\c2ccccc2)CC1	i	0.3	0.7	-0.7	-3.1	0.1	.	.	.	.
CN(C(=O)c1cccc(N2C(=O)C3C4C=CC(C4)C3C2=O)c1)C1CCCCC1 (stereo not given)	i	-6.5	-0.1	-2.3	1.6	6.3	.	.	.	.
CCOC(=O)CC[C@H]1CC[C@]2(CCCN(C(=O)c3ccno3)C2)O1	.	.	.	.	3.0	-3.6	.	.	.	.
COc1ccc(NC(=O)N(C)C[C@H]2Oc3c(NC(=O)Nc4ccccc4)cccc3C(=O)N([C@H](C)CO)C[C@@H]2C)cc1	.	.	-0.4	-1.0	-3.9	1.7	.	.	.	.
COCCn1c(=S)[nH]c2sc3c(c2c1=O)CCCC3	i	33.1	1.1*	-56.0	3.5	0.2	86.9	-0.3	89.3	-0.1
COc1ccc(-n2c(SCC(=O)N/N=C(/C)c3cccc(O)c3)nc3ccccc3c2=O)cc1	.	-2.3	.	.	-0.3	7.1	.	.	.	.
COC(=O)[C@]12C[C@H](CC(=O)N3CCN(C(=O)C4CC4)CC3)C(=O)N(Cc3ccco3)C1=C[C@H](COCc1ccccc1)O[C@@H]2C	.	.	.	.	1.4	-0.7	.	.	.	.
COC(=O)[C@H](C(C)C)N(Cc1cn(Cc2ccc(C)cc2)nn1)S(=O)(=O)c1ccc(F)cc1Br	.	.	.	.	-0.9	0.1	.	.	.	.
CCOC(=O)c1c(-c2ccccc2)csc1NC(=O)c1cc(-c2ccccc2OC)on1	i	.	0.7*	-2.4	5.0	0.5	88.8	-0.1	114.4	0.1
O=C(CCS(=O)(=O)c1ccccc1F)Nc1ccc(N2CCN(Cc3ccccc3)CC2)cc1	.	0.8	1.9*	1.2	-0.2	6.1	109.5	-0.2	89.3	-0.1
COc1ccc(C(=O)c2c3ccc(C(F)(F)F)cc3[n+]([O-])n2CCCC(N)=O)cc1	i	.	-0.1	-7.8	2.5	8.8	.	.	.	.
CCc1c(C)nc2cc(-c3cc(OC)cc(OC)c3)nn2c1N1CCN(CCN2CCOCC2)CC1	i	0.6	1.6*	-3.8	9.6	4.7	82.2	0.1	89.0	-0.2
COc1cc2c(cc1OC)C(=O)N1[C@H]3c4ccccc4OC[C@@H]3[C@H](c3ccccc3)[C@]1(C)C(=O)N2	.	.	0.0	2.2	-0.8	-2.2	.	.	.	.
COCCNC(=O)/C(C#N)=C/C(C)=C/c1ccccc1	?	-1.7	16.6*	-0.6	0.3	-2.0	98.9	-0.2	102.2	0.0
CC1CCc2c(sc3nc(C(C)(C)C)nc(N4CCN(C(=O)CCl)CC4)c23)C1 (stereo not given)	i	1.8	0.6*	-1.7	-6.2	-3.5	111.2	-0.1	120.6	0.0
SMILES	Rce1 inhib	NSD2 HMT inh	Efflux pump mplx	V-ATPase pH	GC-A act	NPR2 activator	Yeast cmpd fluor	CaMdr1 efflux inh	CaCdr2 efflux inh	Cdr1 pump inh
CCC(NC(=O)CCCN1C(=O)COc2ccc(C)cc21)c1ccccc1 (stereo not given)	.	-5.2	.	.	-2.6	-2.9	.	.	.	.
COc1ccc(OC)c2sc(N3CCCCC3)nc12	i	2.2	1.1*	0.2	-1.5	-4.3	103.4	-0.3	95.1	0.1
CCCSc1nnc(-c2c[nH]c3ccccc23)n1C	i	.	0.5*	-1.5	2.6	-0.3	80.1	-0.2	93.2	-0.4
CN1CCN(C(=O)/C=C/c2ccc([N+](=O)[O-])cc2)CC1	i	.	12.4*	-1.2	1.9	-3.1	98.2	-0.1	89.3	-0.1
Clc1ccc(Sc2cc(N3CCOCC3)nc(-c3ccccc3)n2)cc1	i	5.1	0.2	1.3	-4.3	-13.5	.	.	.	.
Cc1ccc(CN2C(=O)C(Cc3ccccc3)Nc3ncnc(N4CCN(c5ccccc5)CC4)c32)cc1 (stereo not given)	i	.	1.1*	1.8	-3.1	-4.9	95.5	-0.3	110.3	0.2
CCCCCCCCCCOC(=O)Cn1c(COc2ccc(Cl)cc2)[n+](C)c2ccccc21	i	7.2	3.1*	1.3	-14.8	-6.2	114.8	0.0	221.9*	0.2
